Experimental data reported in paper PMC7862700, “An all-to-all approach to the identification of sequence-specific readers for epigenetic DNA modifications on cytosine”.

Assays:
Assay in all cases: DAPPL (digital affinity profiling via proximity ligation, sequencing); 10 mM Tris-HCl pH 7.5, 50 mM NaCl, 1 mM DTT, 4% glycerol, room temperature, 30 min; GST-TFs on glutathione beads, 16-mer random dsDNA library, 0.1% formaldehyde crosslink after washing; high values mean tight binding
FLI1 = molecular target: T1, FLI1 (Homo sapiens, UniProt Q01543 1-452); details: protein: recombinant; tags: N-terminal GST; dsDNA, one strand shown
T1 sequence: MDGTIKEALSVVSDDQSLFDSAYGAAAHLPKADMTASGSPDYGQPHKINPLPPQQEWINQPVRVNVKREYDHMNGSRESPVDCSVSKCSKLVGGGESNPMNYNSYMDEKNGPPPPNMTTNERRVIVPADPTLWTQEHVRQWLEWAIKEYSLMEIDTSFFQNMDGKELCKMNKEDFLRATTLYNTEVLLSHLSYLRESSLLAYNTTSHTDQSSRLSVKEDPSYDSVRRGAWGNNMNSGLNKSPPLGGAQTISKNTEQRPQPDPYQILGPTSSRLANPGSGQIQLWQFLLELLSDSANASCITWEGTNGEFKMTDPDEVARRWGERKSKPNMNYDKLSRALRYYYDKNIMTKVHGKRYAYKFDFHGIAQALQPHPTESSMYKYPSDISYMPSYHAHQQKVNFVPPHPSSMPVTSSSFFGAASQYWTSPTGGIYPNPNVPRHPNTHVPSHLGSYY
Procedure, shortened: (§1)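 Human transcription factors were made in yeast as GST fusions, captured on glutathione beads and barcoded with DNA. With a tag-only sample included, the pool was incubated with 200 nmole of a random double-stranded 16-mer DNA library in Tris/NaCl/DTT/glycerol buffer at room temperature for 30 min, then crosslinked with 0.1% formaldehyde after washing, ligated by proximity, amplified and sequenced. For binding signal, each hexamer's read frequency for a factor is divided by its frequency for the tag-only sample.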

ELK1 = molecular target: T2, ELK1 (Homo sapiens, UniProt P19419 1-428); details: protein: recombinant; tags: N-terminal GST; dsDNA, one strand shown
T2 sequence: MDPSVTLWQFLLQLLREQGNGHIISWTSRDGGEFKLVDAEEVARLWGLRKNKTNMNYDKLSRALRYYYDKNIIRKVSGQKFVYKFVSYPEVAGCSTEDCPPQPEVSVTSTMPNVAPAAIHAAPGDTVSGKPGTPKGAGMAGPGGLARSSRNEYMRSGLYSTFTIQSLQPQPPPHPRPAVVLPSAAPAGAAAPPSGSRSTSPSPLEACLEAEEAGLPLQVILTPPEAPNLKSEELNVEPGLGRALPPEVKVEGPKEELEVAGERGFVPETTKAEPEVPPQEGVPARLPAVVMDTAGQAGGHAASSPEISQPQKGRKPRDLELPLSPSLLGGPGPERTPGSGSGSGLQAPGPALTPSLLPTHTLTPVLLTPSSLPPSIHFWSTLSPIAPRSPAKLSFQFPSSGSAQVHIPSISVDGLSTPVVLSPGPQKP
Procedure, shortened: as §1

GABPA = molecular target: T3, GABPA (Homo sapiens, UniProt Q06546 1-454); details: protein: recombinant; tags: N-terminal GST; dsDNA, one strand shown
T3 sequence: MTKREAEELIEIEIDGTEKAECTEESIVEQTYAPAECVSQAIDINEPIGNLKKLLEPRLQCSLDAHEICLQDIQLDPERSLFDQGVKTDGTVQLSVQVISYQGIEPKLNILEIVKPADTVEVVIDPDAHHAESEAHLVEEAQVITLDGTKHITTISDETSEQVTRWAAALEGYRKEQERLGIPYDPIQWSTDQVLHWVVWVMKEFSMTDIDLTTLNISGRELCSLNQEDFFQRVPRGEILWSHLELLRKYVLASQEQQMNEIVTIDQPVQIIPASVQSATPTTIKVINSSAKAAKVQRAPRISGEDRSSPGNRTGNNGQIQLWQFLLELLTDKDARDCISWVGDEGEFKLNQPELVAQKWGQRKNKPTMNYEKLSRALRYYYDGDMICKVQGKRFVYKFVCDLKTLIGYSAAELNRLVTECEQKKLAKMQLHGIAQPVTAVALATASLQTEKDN
Procedure, shortened: as §1

ERG = molecular target: T4, ERG (Homo sapiens, UniProt P11308 1-479); details: protein: recombinant; tags: N-terminal GST; dsDNA, one strand shown
T4 sequence: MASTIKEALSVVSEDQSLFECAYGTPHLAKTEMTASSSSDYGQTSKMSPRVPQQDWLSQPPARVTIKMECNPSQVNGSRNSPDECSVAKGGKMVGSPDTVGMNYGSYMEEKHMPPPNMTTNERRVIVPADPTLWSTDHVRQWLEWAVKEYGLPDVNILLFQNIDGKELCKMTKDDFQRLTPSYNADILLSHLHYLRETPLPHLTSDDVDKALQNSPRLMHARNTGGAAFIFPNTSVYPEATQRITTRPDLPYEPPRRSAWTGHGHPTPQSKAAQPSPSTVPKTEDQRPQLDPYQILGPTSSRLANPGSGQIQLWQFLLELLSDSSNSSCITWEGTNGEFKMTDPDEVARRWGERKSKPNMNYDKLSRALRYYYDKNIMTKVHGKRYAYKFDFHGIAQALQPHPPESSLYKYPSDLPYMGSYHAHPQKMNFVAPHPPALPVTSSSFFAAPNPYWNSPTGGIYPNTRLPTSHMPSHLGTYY
Procedure, shortened: as §1

ELF1 = ELF1 (Homo sapiens, UniProt P32519 1-619); details: protein: recombinant; tags: N-terminal GST; dsDNA, one strand shown
Sequence of ELF1 (P32519 whole entry): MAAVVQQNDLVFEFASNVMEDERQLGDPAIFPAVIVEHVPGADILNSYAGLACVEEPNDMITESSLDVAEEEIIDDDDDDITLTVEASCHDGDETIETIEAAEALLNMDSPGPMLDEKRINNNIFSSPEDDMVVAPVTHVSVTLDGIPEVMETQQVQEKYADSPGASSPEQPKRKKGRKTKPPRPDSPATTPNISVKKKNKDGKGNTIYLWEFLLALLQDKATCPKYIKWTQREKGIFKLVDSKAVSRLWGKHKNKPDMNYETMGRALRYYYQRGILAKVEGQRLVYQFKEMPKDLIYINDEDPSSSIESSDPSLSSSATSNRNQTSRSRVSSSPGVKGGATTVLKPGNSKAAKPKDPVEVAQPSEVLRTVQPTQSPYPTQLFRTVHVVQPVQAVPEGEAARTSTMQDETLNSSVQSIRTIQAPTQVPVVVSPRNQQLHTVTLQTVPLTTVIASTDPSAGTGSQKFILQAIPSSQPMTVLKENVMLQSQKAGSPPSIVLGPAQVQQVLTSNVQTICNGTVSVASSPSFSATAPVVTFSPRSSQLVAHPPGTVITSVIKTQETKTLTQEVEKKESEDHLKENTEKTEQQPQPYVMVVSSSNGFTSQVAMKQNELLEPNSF
Procedure, shortened: as §1

EHF = molecular target: T5, EHF (Homo sapiens, UniProt Q9NZC4 1-300); details: protein: recombinant; tags: N-terminal GST; dsDNA, one strand shown
T5 sequence: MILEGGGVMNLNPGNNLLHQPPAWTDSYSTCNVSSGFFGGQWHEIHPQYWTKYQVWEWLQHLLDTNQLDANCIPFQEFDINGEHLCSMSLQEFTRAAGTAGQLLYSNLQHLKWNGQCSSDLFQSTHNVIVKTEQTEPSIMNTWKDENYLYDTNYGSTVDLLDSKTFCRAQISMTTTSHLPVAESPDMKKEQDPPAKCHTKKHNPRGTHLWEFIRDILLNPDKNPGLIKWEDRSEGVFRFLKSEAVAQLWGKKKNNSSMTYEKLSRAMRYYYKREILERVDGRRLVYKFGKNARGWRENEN
Procedure, shortened: as §1

SPI1 = SPI1 (Homo sapiens, UniProt P17947 1-270); details: protein: recombinant; tags: N-terminal GST; dsDNA, one strand shown
Procedure, shortened: as §1

SPIB = SPIB (Homo sapiens, UniProt Q01892 1-262); details: protein: recombinant; tags: N-terminal GST; dsDNA, one strand shown
Sequence of SPIB (Q01892 whole entry): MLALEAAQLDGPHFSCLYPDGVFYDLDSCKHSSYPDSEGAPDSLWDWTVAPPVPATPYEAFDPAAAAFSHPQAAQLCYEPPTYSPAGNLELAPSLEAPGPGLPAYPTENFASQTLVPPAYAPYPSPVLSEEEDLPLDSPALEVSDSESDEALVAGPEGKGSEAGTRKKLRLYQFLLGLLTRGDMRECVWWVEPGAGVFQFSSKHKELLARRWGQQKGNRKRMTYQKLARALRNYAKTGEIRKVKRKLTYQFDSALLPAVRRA
Procedure, shortened: as §1

FEV = molecular target: T6, FEV (Homo sapiens, UniProt Q99581 1-238); details: protein: recombinant; tags: N-terminal GST; dsDNA, one strand shown
T6 sequence: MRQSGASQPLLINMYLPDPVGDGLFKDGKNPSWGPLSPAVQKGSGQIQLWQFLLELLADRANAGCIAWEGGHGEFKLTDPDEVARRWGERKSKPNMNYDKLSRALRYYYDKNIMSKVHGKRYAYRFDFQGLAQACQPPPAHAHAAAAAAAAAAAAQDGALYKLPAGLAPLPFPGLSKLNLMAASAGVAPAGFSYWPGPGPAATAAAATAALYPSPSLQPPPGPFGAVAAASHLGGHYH
Procedure, shortened: as §1

ETV5 = ETV5 (Homo sapiens, UniProt P41161 1-510); details: protein: recombinant; tags: N-terminal GST; dsDNA, one strand shown
Sequence of ETV5 (P41161 whole entry): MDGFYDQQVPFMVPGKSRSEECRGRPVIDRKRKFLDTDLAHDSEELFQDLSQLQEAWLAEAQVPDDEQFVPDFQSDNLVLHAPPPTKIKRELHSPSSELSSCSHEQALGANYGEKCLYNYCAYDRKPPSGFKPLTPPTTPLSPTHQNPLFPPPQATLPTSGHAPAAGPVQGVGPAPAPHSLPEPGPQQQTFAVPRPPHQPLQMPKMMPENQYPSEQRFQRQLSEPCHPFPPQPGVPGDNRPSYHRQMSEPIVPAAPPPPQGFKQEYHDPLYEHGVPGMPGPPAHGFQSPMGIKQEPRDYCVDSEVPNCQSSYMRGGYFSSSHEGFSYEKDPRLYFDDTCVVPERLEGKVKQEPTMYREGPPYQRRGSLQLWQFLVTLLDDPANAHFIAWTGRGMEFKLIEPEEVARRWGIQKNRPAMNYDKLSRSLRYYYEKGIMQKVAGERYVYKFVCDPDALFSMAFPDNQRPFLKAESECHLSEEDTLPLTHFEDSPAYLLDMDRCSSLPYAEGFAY
Procedure, shortened: as §1

HSF1 = HSF1 (Homo sapiens, UniProt Q00613 1-529); details: protein: recombinant; tags: N-terminal GST; chain copies: 3; dsDNA, one strand shown
Sequence of HSF1 (Q00613 whole entry): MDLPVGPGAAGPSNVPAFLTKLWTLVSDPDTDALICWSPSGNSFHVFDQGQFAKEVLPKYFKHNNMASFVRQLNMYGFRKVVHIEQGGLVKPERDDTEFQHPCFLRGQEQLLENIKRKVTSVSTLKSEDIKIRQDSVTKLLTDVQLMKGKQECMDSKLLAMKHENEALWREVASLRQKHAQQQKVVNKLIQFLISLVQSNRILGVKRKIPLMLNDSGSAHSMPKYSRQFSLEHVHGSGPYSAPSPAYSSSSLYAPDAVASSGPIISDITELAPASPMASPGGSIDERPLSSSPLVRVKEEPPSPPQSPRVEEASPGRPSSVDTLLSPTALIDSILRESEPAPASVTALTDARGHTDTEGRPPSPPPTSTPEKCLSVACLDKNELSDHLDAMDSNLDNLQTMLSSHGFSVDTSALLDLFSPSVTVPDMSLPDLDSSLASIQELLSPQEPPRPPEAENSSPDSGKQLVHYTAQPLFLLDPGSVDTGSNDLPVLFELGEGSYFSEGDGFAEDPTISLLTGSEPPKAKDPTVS
Procedure, shortened: as §1

SPIC = molecular target: T7, SPIC (Homo sapiens, UniProt Q8N5J4 1-248); details: protein: recombinant; tags: N-terminal GST; dsDNA, one strand shown
T7 sequence: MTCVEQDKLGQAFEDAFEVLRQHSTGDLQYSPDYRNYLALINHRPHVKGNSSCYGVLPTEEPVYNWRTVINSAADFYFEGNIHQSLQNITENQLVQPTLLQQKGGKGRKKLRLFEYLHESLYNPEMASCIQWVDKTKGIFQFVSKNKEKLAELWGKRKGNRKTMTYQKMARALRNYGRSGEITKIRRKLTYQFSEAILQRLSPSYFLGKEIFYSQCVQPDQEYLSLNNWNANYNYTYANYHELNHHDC
Procedure, shortened: as §1

ELF4 = ELF4 (Homo sapiens, UniProt Q99607 1-663); details: protein: recombinant; tags: N-terminal GST; dsDNA, one strand shown
Sequence of ELF4 (Q99607 whole entry): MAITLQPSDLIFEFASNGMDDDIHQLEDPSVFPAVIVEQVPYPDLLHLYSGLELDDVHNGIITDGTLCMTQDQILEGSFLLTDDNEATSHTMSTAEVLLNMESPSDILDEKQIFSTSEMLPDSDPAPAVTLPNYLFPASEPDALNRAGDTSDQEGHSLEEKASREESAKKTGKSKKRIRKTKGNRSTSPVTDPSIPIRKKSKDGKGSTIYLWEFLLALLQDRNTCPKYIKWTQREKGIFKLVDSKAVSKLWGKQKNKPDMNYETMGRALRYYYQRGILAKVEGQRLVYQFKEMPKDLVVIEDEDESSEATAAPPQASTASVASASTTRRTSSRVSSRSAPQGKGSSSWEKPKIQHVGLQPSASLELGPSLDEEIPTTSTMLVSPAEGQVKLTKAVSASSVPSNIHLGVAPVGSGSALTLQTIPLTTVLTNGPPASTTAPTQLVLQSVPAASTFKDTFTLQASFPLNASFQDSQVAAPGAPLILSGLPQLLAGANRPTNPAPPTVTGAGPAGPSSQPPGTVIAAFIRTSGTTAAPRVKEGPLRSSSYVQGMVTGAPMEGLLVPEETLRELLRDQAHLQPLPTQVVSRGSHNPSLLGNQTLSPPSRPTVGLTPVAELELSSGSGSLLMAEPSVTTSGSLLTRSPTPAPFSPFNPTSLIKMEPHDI
Procedure, shortened: as §1

ELK4 = molecular target: T8, ELK4 (Homo sapiens, UniProt P28324-2 1-405); details: protein: recombinant; tags: N-terminal GST; dsDNA, one strand shown
T8 sequence: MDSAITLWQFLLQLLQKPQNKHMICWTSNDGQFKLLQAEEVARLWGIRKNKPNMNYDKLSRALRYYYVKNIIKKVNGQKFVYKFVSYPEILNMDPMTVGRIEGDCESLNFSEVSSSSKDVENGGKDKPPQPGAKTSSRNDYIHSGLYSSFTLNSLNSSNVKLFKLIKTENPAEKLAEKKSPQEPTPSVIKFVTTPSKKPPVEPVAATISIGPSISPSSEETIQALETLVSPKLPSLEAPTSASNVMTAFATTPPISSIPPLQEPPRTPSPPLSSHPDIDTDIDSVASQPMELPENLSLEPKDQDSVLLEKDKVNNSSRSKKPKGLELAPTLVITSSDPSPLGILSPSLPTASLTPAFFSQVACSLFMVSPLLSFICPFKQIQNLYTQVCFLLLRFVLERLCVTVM
Procedure, shortened: as §1

ELF3 = molecular target: T9, ELF3 (Homo sapiens, UniProt P78545 1-371); details: protein: recombinant; tags: N-terminal GST; dsDNA, one strand shown
T9 sequence: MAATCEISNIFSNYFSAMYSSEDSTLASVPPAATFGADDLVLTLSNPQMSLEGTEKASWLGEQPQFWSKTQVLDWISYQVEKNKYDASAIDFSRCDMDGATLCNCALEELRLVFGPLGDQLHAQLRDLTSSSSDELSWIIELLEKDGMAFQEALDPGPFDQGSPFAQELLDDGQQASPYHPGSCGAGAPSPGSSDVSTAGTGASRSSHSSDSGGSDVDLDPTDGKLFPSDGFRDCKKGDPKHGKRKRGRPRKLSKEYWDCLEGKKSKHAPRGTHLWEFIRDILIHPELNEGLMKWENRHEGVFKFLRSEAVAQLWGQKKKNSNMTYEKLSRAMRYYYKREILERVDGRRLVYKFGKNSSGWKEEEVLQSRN
Procedure, shortened: as §1

ETV1 = ETV1 (Homo sapiens, UniProt P50549 1-477); details: protein: recombinant; tags: N-terminal GST; dsDNA, one strand shown
Sequence of ETV1 (P50549 whole entry): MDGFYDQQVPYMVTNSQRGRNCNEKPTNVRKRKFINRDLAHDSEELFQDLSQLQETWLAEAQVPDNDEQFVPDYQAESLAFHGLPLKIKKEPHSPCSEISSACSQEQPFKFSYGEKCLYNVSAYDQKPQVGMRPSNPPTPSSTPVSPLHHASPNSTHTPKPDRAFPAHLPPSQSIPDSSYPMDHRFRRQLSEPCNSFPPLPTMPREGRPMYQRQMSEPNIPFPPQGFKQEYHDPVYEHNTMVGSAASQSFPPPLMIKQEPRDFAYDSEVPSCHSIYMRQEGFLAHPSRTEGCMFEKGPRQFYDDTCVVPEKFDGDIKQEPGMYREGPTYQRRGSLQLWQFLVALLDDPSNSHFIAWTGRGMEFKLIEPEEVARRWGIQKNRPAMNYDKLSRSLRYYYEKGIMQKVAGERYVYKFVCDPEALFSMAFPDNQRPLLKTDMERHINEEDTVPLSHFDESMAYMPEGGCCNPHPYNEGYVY
Procedure, shortened: as §1

ETV2 = molecular target: T10, ETV2 (Homo sapiens, UniProt O00321 1-342); details: protein: recombinant; tags: N-terminal GST; dsDNA, one strand shown
T10 sequence: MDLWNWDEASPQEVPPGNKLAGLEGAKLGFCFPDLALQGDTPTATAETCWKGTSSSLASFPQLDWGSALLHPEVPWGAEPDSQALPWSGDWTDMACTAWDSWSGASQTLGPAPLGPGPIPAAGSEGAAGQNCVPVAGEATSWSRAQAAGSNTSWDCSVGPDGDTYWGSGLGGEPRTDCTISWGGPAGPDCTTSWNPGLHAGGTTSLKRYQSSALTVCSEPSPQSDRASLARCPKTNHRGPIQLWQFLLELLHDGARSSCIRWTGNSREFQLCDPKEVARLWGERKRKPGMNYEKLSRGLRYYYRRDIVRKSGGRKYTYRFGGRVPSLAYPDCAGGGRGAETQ
Procedure, shortened: as §1

CRX = CRX (Homo sapiens, UniProt O43186 1-299); details: protein: recombinant; tags: N-terminal GST; dsDNA, one strand shown
Sequence of CRX (O43186 whole entry): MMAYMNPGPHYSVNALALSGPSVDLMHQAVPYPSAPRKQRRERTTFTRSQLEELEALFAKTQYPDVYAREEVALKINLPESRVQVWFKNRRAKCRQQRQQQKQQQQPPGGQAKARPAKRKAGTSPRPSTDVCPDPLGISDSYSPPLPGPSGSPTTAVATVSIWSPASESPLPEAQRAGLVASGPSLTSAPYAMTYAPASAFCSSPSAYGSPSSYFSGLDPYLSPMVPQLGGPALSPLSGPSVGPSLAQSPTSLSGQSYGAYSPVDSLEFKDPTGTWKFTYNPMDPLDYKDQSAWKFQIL
Procedure, shortened: as §1

Sequence: TGCGCA
- binding signal (FLI1): 1.17 fold enrichment (6-mer frequency, TF over GST control)
- binding signal (ELK1): 1.07 fold enrichment (6-mer frequency, TF over GST control)
- binding signal (GABPA): 1.07 fold enrichment (6-mer frequency, TF over GST control)
- binding signal (ERG): 1.07 fold enrichment (6-mer frequency, TF over GST control)
- binding signal (ELF1): 1.14 fold enrichment (6-mer frequency, TF over GST control)
- binding signal (EHF): 1.16 fold enrichment (6-mer frequency, TF over GST control)
- binding signal (SPI1): 1.08 fold enrichment (6-mer frequency, TF over GST control)
- binding signal (SPIB): 1.02 fold enrichment (6-mer frequency, TF over GST control)
- binding signal (FEV): 1.14 fold enrichment (6-mer frequency, TF over GST control)
- binding signal (ETV5): 1.12 fold enrichment (6-mer frequency, TF over GST control)
- binding signal (HSF1): 1.07 fold enrichment (6-mer frequency, TF over GST control)
- binding signal (SPIC): 1.15 fold enrichment (6-mer frequency, TF over GST control)
- binding signal (ELF4): 1.09 fold enrichment (6-mer frequency, TF over GST control)
- binding signal (ELK4): 1.12 fold enrichment (6-mer frequency, TF over GST control)
- binding signal (ELF3): 1.06 fold enrichment (6-mer frequency, TF over GST control)
- binding signal (ETV1): 1.07 fold enrichment (6-mer frequency, TF over GST control)

Sequence: TCATTA
- binding signal (FLI1): 1.12 fold enrichment (6-mer frequency, TF over GST control)
- binding signal (GABPA): 1.07 fold enrichment (6-mer frequency, TF over GST control)
- binding signal (ERG): 1.06 fold enrichment (6-mer frequency, TF over GST control)
- binding signal (ELF1): 1.16 fold enrichment (6-mer frequency, TF over GST control)
- binding signal (EHF): 1.09 fold enrichment (6-mer frequency, TF over GST control)
- binding signal (SPI1): 1.12 fold enrichment (6-mer frequency, TF over GST control)
- binding signal (SPIB): 1.16 fold enrichment (6-mer frequency, TF over GST control)
- binding signal (FEV): 1.11 fold enrichment (6-mer frequency, TF over GST control)
- binding signal (ETV5): 1.11 fold enrichment (6-mer frequency, TF over GST control)
- binding signal (HSF1): 1.18 fold enrichment (6-mer frequency, TF over GST control)
- binding signal (SPIC): 1.24 fold enrichment (6-mer frequency, TF over GST control)
- binding signal (ELF4): 1.15 fold enrichment (6-mer frequency, TF over GST control)
- binding signal (ELK4): 1.16 fold enrichment (6-mer frequency, TF over GST control)
- binding signal (ETV2): 1.08 fold enrichment (6-mer frequency, TF over GST control)
- binding signal (ELF3): 1.07 fold enrichment (6-mer frequency, TF over GST control)
- binding signal (CRX): 1.62 fold enrichment (6-mer frequency, TF over GST control)
- binding signal (ETV1): 1.08 fold enrichment (6-mer frequency, TF over GST control)
